From the supplement of paper PMC6555819

Tests used:
Assay in all cases: PBM binding z-score (relative to random genomic background probes); higher = stronger binding; sequences stand for … in GC…GCGATTGACAGCGTAGAATGAAGG
[1] = test system: FXR:RXRa (NR concentration 270 nM, RXRa partner concentration 90 nM)
Summary of the method: (§1)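 Custom Agilent 4×180K protein-binding microarrays carried double-stranded probes. Their 34-nt variable regions held direct-repeat seeds, single-nucleotide variants, half-site ablations and random human genomic background sequences. Arrays were incubated 1 h with ligand-free nuclear receptor dimers in PBS pH 7.4, 2% milk, 0.02% Triton X-100, 1 mM DTT, 0.2 mg/mL BSA and 0.4 mg/ml salmon testes DNA. Antibodies against each partner (one per run) detected binding, and scanned fluorescence was regression-normalized. Binding z-scores use random background probes as reference.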

[2] = test system: LXRa:RXRa (NR concentration 270 nM, RXRa partner concentration 90 nM)
Summary of the method: as §1

[3] = test system: LXRa homodimer (NR concentration 270 nM)
Summary of the method: as §1

[4] = test system: LXRb:RXRa (NR concentration 270 nM, RXRa partner concentration 90 nM)
Summary of the method: as §1

[5] = test system: LXRb homodimer (NR concentration 270 nM)
Summary of the method: as §1

[6] = test system: PPARa:RXRa (NR concentration 270 nM, RXRa partner concentration 90 nM)
Summary of the method: as §1

[7] = test system: PPARg:RXRa (NR concentration 180 nM, RXRa partner concentration 90 nM)
Summary of the method: as §1

[8] = test system: PPARg:RXRa 270nM:90nM, anti-RXR (NR concentration 270 nM, RXRa partner concentration 90 nM)
Summary of the method: as §1

[9] = test system: PPARg:RXRa 30nM:10nM, anti-RXR (NR concentration 30 nM, RXRa partner concentration 10 nM)
Summary of the method: as §1

[10] = test system: PPARg:RXRa 90nM:30nM, anti-RXR (NR concentration 90 nM, RXRa partner concentration 30 nM)
Summary of the method: as §1

[11] = test system: PPARg:RXRa DBDmut IVT, anti-RXR (DBD mutation: RXRa K156A/R161A, NR concentration 270 nM, RXRa partner concentration 90 nM)
Summary of the method: as §1

[12] = test system: PPARg:RXRa IVT, anti-PPARg (NR concentration 270 nM, RXRa partner concentration 90 nM)
Summary of the method: as §1

[13] = test system: PPARg DBDmut:RXRa IVT, anti-PPARg (DBD mutation: PPARg1 K132A/R137A, NR concentration 270 nM, RXRa partner concentration 90 nM)
Summary of the method: as §1

[14] = test system: PPARg DBDmut IVT, anti-PPARg (DBD mutation: PPARg1 K132A/R137A, NR concentration 270 nM)
Summary of the method: as §1

[15] = test system: PPARg homodimer (NR concentration 180 nM)
Summary of the method: as §1

[16] = test system: PXR:RXRa (NR concentration 270 nM, RXRa partner concentration 90 nM)
Summary of the method: as §1

[17] = test system: PXR homodimer (NR concentration 270 nM)
Summary of the method: as §1

[18] = test system: RARa:RXR (NR concentration 270 nM, RXRa partner concentration 90 nM)
Summary of the method: as §1

[19] = test system: RARa homodimer (NR concentration 270 nM)
Summary of the method: as §1

[20] = test system: RARb:RXRa (NR concentration 270 nM, RXRa partner concentration 90 nM)
Summary of the method: as §1

| Sequence | PBM binding z-score [1] | PBM binding z-score [2] | PBM binding z-score [3] | PBM binding z-score [4] | PBM binding z-score [5] | PBM binding z-score [6] | PBM binding z-score [7] | PBM binding z-score [8] | PBM binding z-score [9] | PBM binding z-score [10] | PBM binding z-score [11] | PBM binding z-score [12] | PBM binding z-score [13] | PBM binding z-score [14] | PBM binding z-score [15] | PBM binding z-score [16] | PBM binding z-score [17] | PBM binding z-score [18] | PBM binding z-score [19] | PBM binding z-score [20] |
| --- | --- | --- | --- | --- | --- | --- | --- | --- | --- | --- | --- | --- | --- | --- | --- | --- | --- | --- | --- | --- |
| ATATGTAGGTAAGCTGGGGTCATTCAGACTAGGC | 4.33 | 4.31 | 1.73 | 4.3 | 1.58 | 4.98 | 4.31 | 4.65 | 2 | 3.77 | 6.08 | 5.46 | 1.69 | 1.13 | 1.48 | 6.07 | 3.4 | 5.45 | 0.719 | 2.67 |
| TCGAGTAGGTTACCAGTGGGGCATTCAGCTTTCT | -0.0125 | 1.19 | -0.24 | 0.725 | -0.623 | 1.16 | 0.278 | 1.36 | 1.05 | 1.36 | 3.82 | 3.43 | -0.827 | -0.418 | 0.236 | -0.206 | -0.913 | 0.372 | -1.02 | 0.865 |
| ACTCGGAGCACAAAGGTCAGAGCTACGCCAGTGA | 3.44 | 3.72 | 1.25 | 3.11 | 0.00562 | 4.38 | 5.58 | 6.38 | 4.55 | 6.24 | 0.735 | 2.74 | -0.286 | -0.435 | 2.92 | 3.62 | 0.191 | 4.5 | 0.544 | 4.29 |
| AGCTCTAGGTAACAAGTTCAGTGAAAGAGAGGAC | 0.5 | 0.614 | 0.194 | 0.684 | 0.134 | 1.53 | 1.33 | 1.92 | 0.448 | 1.34 | 3.82 | 2.13 | 0.734 | 0.272 | 0.839 | 1.63 | 1.98 | 0.544 | 0.529 | 1.64 |
| ATCTCTAGGTAAAGAAAGTTCAGTGAATGCAAAT | 0.762 | 4.7 | 1.94 | 1.58 | 0.904 | 1.38 | 0.409 | 0.933 | 0.542 | 0.768 | 2 | 1.69 | 1.32 | 0.83 | 1.41 | 2.68 | 1.68 | 1.42 | 1.41 | 1.82 |
| TCTTGTGGATCAAGCAGGTTAAGAAAGCCTGAGT | 0.364 | 0.407 | -0.212 | 0.444 | -0.493 | 0.766 | -0.54 | 1.07 | 2.27 | 1.58 | 1.46 | 0.177 | -0.713 | 0.262 | -0.187 | 0.422 | 0.248 | 0.506 | -0.587 | 0.161 |
| GCAGGCAGGTGAAACGCAGGTAACTCAGGGTGGC | 0.782 | 0.881 | -0.513 | -0.67 | -0.423 | 0.341 | 0.206 | -0.46 | -0.909 | -0.6 | 1.12 | 0.912 | -1 | -1.1 | -0.662 | -0.0371 | -1.2 | 0.429 | -0.796 | 0.562 |
| TCAAACAGGTGAAGGTAACTCAGGTACGCAGTCG | 1.02 | 1.85 | 0.0857 | 1.22 | -0.218 | 1.61 | 0.959 | 2.43 | 4.26 | 3.48 | 3.03 | 1.6 | 0.098 | 0.184 | 0.662 | 0.812 | 0.0874 | 1.19 | 0.552 | 1.26 |
| TCTCGGAGGACACGAAGGTCGGAGCTTTCCAGAG | 0.628 | -0.0853 | -0.898 | -0.334 | -1.43 | 0.339 | -0.0942 | 1.17 | 1.87 | 1.67 | 1.25 | 0.119 | -2.18 | -1.55 | -0.462 | 0.265 | -0.139 | 0.366 | -1.24 | 1.81 |
| TCTTGTAGCTCAAGCAGGTTAAGAAAGCCTGAGT | -0.423 | -0.287 | -0.662 | 0.0107 | -0.909 | 0.461 | -0.708 | 0.77 | 2.04 | 1.39 | 0.652 | -0.0591 | -0.768 | -0.282 | -1.23 | -0.102 | -0.596 | -0.128 | -0.944 | -0.012 |
| AGAACGAGGGCACTCTGAGTTGATAGCAGAGTAG | 0.473 | 0.561 | -0.613 | -0.0145 | -0.411 | 1.35 | 1.21 | 1.19 | -0.0176 | 0.277 | 3.52 | 2.74 | 0.243 | -0.0516 | -0.209 | 1.14 | -0.0913 | 0.301 | -0.677 | 1.84 |
| GCTAGTTGGTCAGTGAAAGGTCACACACCGGTCG | 3.55 | 4.39 | 4.49 | 3.7 | 0.467 | 4.43 | 4.64 | 5.57 | 3.93 | 5.67 | 1.21 | 2.97 | 0.254 | 0.307 | 3.99 | 5.13 | 1.02 | 5.89 | 1.88 | 4.27 |
| ATCGAAAGGTCGTGAGGTGAGGATACAGAAAGGC | 5.69 | 4.09 | 0.323 | 3.37 | 0.581 | 5.08 | 4.41 | 4.73 | 1.86 | 3.51 | 0.406 | 2.89 | 1.55 | 0.615 | 2.28 | 3.3 | 0.684 | 4.61 | 1.12 | 4.13 |
| TAGCCTAGGTCAGTTCGGGCCAGTATACGCTATA | 1.39 | 0.745 | -0.272 | 0.551 | -0.0472 | 1.22 | 0.33 | 0.647 | -0.293 | 0.114 | 0.449 | 1.21 | -0.878 | -1.14 | -0.282 | 1.53 | -0.352 | 0.927 | -0.951 | 2.92 |
| TCGAGTAGGTTAGGGGCATTCTGAATGGCGTCGA | 0.16 | 0.0463 | -0.301 | 0.694 | -0.421 | 1.08 | 0.543 | 2.02 | 1.09 | 1.41 | 2.23 | 1.58 | -0.74 | -0.137 | 0.496 | 0.244 | 0.106 | 0.337 | -0.415 | 0.807 |
